According to the supplement of paper PMC6555819:

What was measured:
Test in all cases: PBM binding z-score (relative to random genomic background probes); higher = stronger binding; sequences stand for … in GC…GCGATTGACAGCGTAGAATGAAGG
[1] = system: FXR:RXRa (NR concentration 270 nM, RXRa partner concentration 90 nM)
Method in brief: (§1)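 Random background probes are the reference for binding z-scores. These scores derive from regression-normalized fluorescence on custom Agilent 4×180K protein-binding microarrays incubated 1 h with ligand-free nuclear receptor dimers. Binding was detected with antibodies against each partner (one per run).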

[2] = system: LXRa:RXRa (NR concentration 270 nM, RXRa partner concentration 90 nM)
Method in brief: as §1

[3] = system: LXRa homodimer (NR concentration 270 nM)
Method in brief: as §1

[4] = system: LXRb:RXRa (NR concentration 270 nM, RXRa partner concentration 90 nM)
Method in brief: as §1

[5] = system: LXRb homodimer (NR concentration 270 nM)
Method in brief: as §1

[6] = system: PPARa:RXRa (NR concentration 270 nM, RXRa partner concentration 90 nM)
Method in brief: as §1

[7] = system: PPARg:RXRa (NR concentration 180 nM, RXRa partner concentration 90 nM)
Method in brief: as §1

[8] = system: PPARg:RXRa 270nM:90nM, anti-RXR (NR concentration 270 nM, RXRa partner concentration 90 nM)
Method in brief: as §1

[9] = system: PPARg:RXRa 30nM:10nM, anti-RXR (NR concentration 30 nM, RXRa partner concentration 10 nM)
Method in brief: as §1

[10] = system: PPARg:RXRa 90nM:30nM, anti-RXR (NR concentration 90 nM, RXRa partner concentration 30 nM)
Method in brief: as §1

Sequence	PBM binding z-score [1]	PBM binding z-score [2]	PBM binding z-score [3]	PBM binding z-score [4]	PBM binding z-score [5]	PBM binding z-score [6]	PBM binding z-score [7]	PBM binding z-score [8]	PBM binding z-score [9]	PBM binding z-score [10]
ATCTCTAGGTAACAGGTTCAGTGAAAGAGAGGAC	0.507	0.677	0.529	0.67	1.09	1.8	2.61	2.9	1.5	2.78
GCGACTGGGGCAAAGCAGGTTAACATAAGGTTGG	0.921	0.436	-0.346	0.261	-1.01	1.41	1.62	1.19	0.0162	0.614
GGAACGAGGGCAAAGTTGCTAGCATCTGTCGACG	0.659	0.547	-0.512	0.42	-0.761	2.65	3.83	5.03	2.76	5.06
ATATGTAGGTTTCATCCGGGTCATTCAGGCTATG	1.4	1.72	0.315	2.07	0.658	3.09	2.23	2.17	0.721	1.43
GCGACTGGGGCAAAGCAGGTTAGCATAAGGTTGG	0.494	-0.573	-0.598	-0.43	-1.24	0.977	1.14	0.948	-0.509	0.412
CCTTACTGGTCACGAGGTTATAGCACGACGAGCG	1.49	1.46	0.682	1.36	0.455	2.04	1.77	1.97	-0.0752	1.04
ATCTCTAGGTAAAGATAGTTCAGTGCATGCAAAT	0.301	4	0.693	0.899	0.443	0.697	0.357	0.286	0.0573	0.225
CCTAGTTGGTCAGGAGGTCACTCACCGGATATGA	3.08	2.85	1.57	2.79	0.66	3.54	2.76	3.43	1.11	2.75
TCGATTAGGTTAGTCGGGGCATTCAGCCAACATA	0.428	0.421	-0.073	0.839	-0.164	0.801	-0.279	1.29	2.61	1.79
CCTACTGAGCCAAGGTCATTGATCAGTCAAAGCA	3.46	3.43	1.43	3.3	0.637	3.61	0.656	1.62	0.331	0.858
ATTTCTAGGTAACCAAGTTCAGTGAATGCCGAAC	0.465	0.956	1.1	0.544	0.68	2.16	1.8	1.8	0.773	1.38
ATATGTAGGTTATGGGGTCATTCAGTTTGCGCAT	5.54	5.12	3.61	5.55	2.36	5.91	8.65	7.03	5.67	7.31
CGTTCAAGGTCAGAGAGGTCAGTGAATGCCGAGT	6.69	5.26	3.71	4.58	0.61	5.27	4.38	4.69	1.58	3.31
ACAAGCAGGCCAAGTTTGGGTCACTCAAACAAAG	0.226	0.181	-0.641	0.53	-0.924	1.51	0.101	0.443	-0.289	0.124
TGTCAAAGTTCAAAGGTAACGGAAGTATCCACAC	7.08	6.74	4.4	4.82	1.8	6.04	8.79	7.85	5.15	7.21
ACTGTTAGTTGACTTAGGGCAACCGATACGACGC	0.539	0.575	0.206	0.367	1.15	0.0221	0.731	0.221	0.105	-0.111
TCGAGTAGTTTACCAATGGGGCATTCAGCTTTCT	-0.0204	-0.0341	-0.552	0.423	-0.375	-0.115	-0.798	0.325	0.821	0.499
CCTAGTTGATCAAGGTCACACACGCTATAGGTAC	4.38	4.15	2.75	4.06	1.42	4.36	2.96	3.19	1.28	2.24
CGAATTAGGTCATCCAGGACAGTGAATACATTGA	4.75	3.32	0.829	2.55	0.231	5.11	7.49	6.52	3.78	6.07
TTACTAAGGTGAAAGGTCGTTGATGCACGCCTTG	4.62	4.06	0.805	3.47	-0.065	5.91	9.26	8.57	8.09	9.29
CCTAGTTCGTCAGGAGGTCACACACCGGATATGA	3.66	4.1	2.37	3.64	1.22	4.28	2.29	3.03	1.04	2.19
GAAGACAGGTGAAACGCAGGTAACTCAGGGTGGC	0.0149	0.318	-0.652	-0.0898	-0.743	1.14	0.681	0.383	-0.249	-0.0724
CTCGAAAGGTCGTGCTCAGGTCAGTATACCAAAC	5.86	5.15	1.44	4.15	0.558	5.2	3.19	4.09	1.06	2.7
CGTCCAAGGTCAAGGTCAGTGGAAGAGACTCGAA	7.57	5.46	1.22	4.68	0.505	5.89	6.29	6.3	2.6	5.24

Sequence	PBM binding z-score [1]	PBM binding z-score [2]	PBM binding z-score [3]	PBM binding z-score [4]	PBM binding z-score [5]	PBM binding z-score [6]	PBM binding z-score [7]	PBM binding z-score [8]	PBM binding z-score [9]	PBM binding z-score [10]
CCTACTGGGCCAAACGTCATTGATTCCAATGCTC	-0.411	-0.228	-0.236	-0.0474	-0.218	2.31	4.96	6.47	5.56	6.79
CCTACTGGGCCATCAGGTAATTGATATCAACGTT	-0.165	-0.235	-0.14	-0.089	-0.373	0.452	1.15	1.85	0.313	1.17
ACTATAAGTTGACTTAGGGCAACCGATACGACGC	0.483	0.919	0.287	0.215	0.348	0.427	1.23	0.205	0.44	0.54
CGAACGAGGGCATGAGTTGGTAGCAAATGCCGAT	0.159	0.0461	-0.707	-0.2	-1.32	1.06	0.849	0.827	0.00769	0.471
TCTTGTAGATCAAACGTTAAGAAAGCCGAAGCCT	0.211	0.363	-0.0781	0.18	-0.0447	0.988	0.748	3.17	3.27	3.48
TCTTGTAAATCAACAGGAGGTTAAGAAAGATCGA	0.826	1.32	0.389	1.1	0.0438	1.36	0.285	2.05	3.57	2.79
CAAACTAGGTCACGCAAGGTCAAAGTCGAATGAC	7.41	7.71	7.2	7.01	1.72	6.75	10.2	7.79	6.97	8.64
TCATACAGGTAATACAGGTGAAAGTCGGCATCTA	0.813	1.42	0.615	1.31	0.285	1.88	0.982	2.34	3.85	3.1
ACTAGCAGGCCAAGTTTTGGTCACTCAAACAAAG	-0.294	-0.403	-0.274	-0.34	-0.558	-0.0813	-0.156	-0.261	-0.692	-0.457
CCCAGTAGGTTATGGGGCATTCAGGCAACGGTGA	0.192	0.622	-0.205	-0.0107	-0.618	2.63	5.2	5.47	4.14	5.66
CCTACTGGGCCACGAAAGGTCATGGATTCAGTGA	3.62	5.06	3.79	4.07	0.209	4.97	4.97	5.27	2.28	4.77
AGAATGAGGTTATTAAGATCAGGCAATTGCGGTC	1.46	1.36	0.308	1.11	-0.00931	2.58	1.42	1.73	0.485	1.18
CGAACTTGGTCATCCAGGACAGTGAATACATTGA	0.205	-0.0973	-0.0371	-0.13	-0.606	0.208	0.624	-0.0338	0.133	-0.228
GCATAAAGGTAATACAAGGTGAAAGTCCGATTGT	0.963	4.21	0.396	1.65	-0.394	2.06	0.943	1.72	0.61	0.948
AGAATAAGGTTATACGTAGATCAGGGAAGAAAGT	1.99	1.9	0.223	1.56	0.0959	2.65	1.67	1.3	0.895	1.04
CTCGAAAGGTCGTGCTCTGGTGAGTATACCAAAC	4.94	3.65	0.255	3.52	0.0875	4.94	2.33	3.59	0.836	2.12
ATATGTAGGTTAAGGGTCATTGAGGTTGGTTCGC	5.02	4.71	3.01	4.45	1.6	6.56	11.9	10	10.5	10.7
ACTAGTTCGTCAGCTGAGGTCACACACAATTCGG	3.55	3.53	2.68	4.09	0.796	4.03	1.75	2.28	0.594	1.5
TCATATAGGTAATACAGGTGCAAGTCGGCATCTA	0.658	1.85	0.544	0.742	0.358	1.45	1.07	2.35	3.75	3.08
CGAACTAGGTCAAGGACAATGAATCTCCGCACGC	3.47	2.4	0.0804	1.37	-0.174	4.72	7.83	6.69	4.46	6.15
CGTCAAAGTTCAAGGTAACCTAACAGAAAGCAGC	6.46	5.68	2.88	3.53	0.767	5.05	4.79	5.23	1.93	3.95
AGAACGAGGGCACGTTGAGTTGATAGCAGAGTAG	0.758	0.705	-0.372	0.249	-0.789	2.23	2.19	1.42	0.235	0.958
CAAACCAGGTCACCGGAAGGTCAAAGTCCGCATG	7.26	6.79	5.52	6.01	1.71	6.08	7.88	6.92	4.07	6.45
CAAACTAGGTCACAGAAGTCAAAGTCCGTGCGTA	4.23	3.17	0.883	2.77	0.529	5.49	8.96	7.26	5.36	6.93
